Screening data deposited in PubChem by Broad Institute.
The list is not random: actives were taken first. Their share in the collection is about 0.89%.
BJeLR viability – BJeLR cell viability loss, primary screen, luminescence, CellTiterGlo ATP | BJeLR fibroblasts viability, 48 h; HRASV12, hTERT and SV40 LT/ST transformed | viability loss activity score, % (concentration not given with the values) | hit rate 0.64% among 30,000; in the data active = viability loss activity score above about 50%; inconclusive = no clear call, values can overlap the other calls; inactive = below about 35%;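 also: higher score means fewer live cells and less ATP luminescence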
A1 inhib – inducers of caspase activity in MEF A1-2A-BIM cells, primary screen, A1 inhibitor project, cell-based, CaspaseGlo luminescence; caspase-Glo luminescence, 3 h; percent of clofoctol signal, DMSO as zero; caspase activation, % (test concentration not listed); hit rate 0.51% among 21,000;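 active = most replicate scores above 10, or exactly half above 10 with mean activity above 10; inconclusive = mean activity below 10 while half the replicates exceed 10; inactive = most replicate scores below 10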;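 also: effector caspase 3 and 7 activity cleaving a DEVD luciferin substrate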
Active calls of the source: *; ? = inconclusive; / = no result given.

SMILES	BJeLR viability	A1 inhib
CC(=O)Nc1ccc(C(=O)NN)cc1	-8	/
Cc1ccc(Cn2c(/N=C/c3ccc(N(C)C)cc3)nc3ccccc32)cc1	1	/
CC1=CCC[C@@H]2[C@](CCc3ccoc3)(C(=O)O)[C@H](C)CC[C@@]12C	-3	1
CCN1CSC(=S)N(Cc2ccccc2)C1	54*	-1
Cc1ccc(SC(=O)c2c(C)noc2-c2cc(C)on2)cc1	1	9.8*
O=C(NC(Nc1cccc(C(F)(F)F)c1)C(=O)c1ccccc1)c1cccs1 (centres undefined)	12	1
O=C(Sc1ccccn1)N1c2ccccc2Sc2ccccc21	4	0
COc1cc2c(c(OC)c1OC)-c1ccc(OC)c(=O)cc1[C@@H](NC(C)=O)CC2	60*	2
C=CCn1c(=S)sc2c(SCC(N)=O)ncnc21	7	/
Nc1ccc(S(=O)(=O)NC2CCCCC2)cc1	6	2
CCc1c(C)c(C#N)c2[nH]c3ccccc3n2c1=O	101*	3
O=C1C[C@H](c2ccccc2)Oc2c(Cc3ccccc3O)c(O)cc(O)c21	10	-1
CCCc1nc(N)c(C#N)c(-c2ccccc2)c1CC	4	1
CSc1scc(NC(=O)c2ccc(Cl)cc2)c1S(=O)(=O)C(C)C	0	1
CC(=O)NC(C)c1ccccc1 (centres undefined)	-3	0
CCC(=O)N1CCc2cc(S(=O)(=O)Nc3ccc(CC)cc3)ccc21	5	/
COc1cccc(N2C(=S)NC3c4ccccc4OC2(C)C3C)c1 (centres undefined)	4	/
C=CC1(C)C=C2CCC3C(C)(C)C(O[C@@H]4O[C@@H](CO)[C@H](O)[C@H]4O)CCC3(C)C2CC1O[C@@H]1O[C@H](C)[C@H](O)[C@H](O)[C@H]1O (some centres undefined)	-7	0
CCCc1cc2c(cc1NC(=O)C(C)(C)C(=O)Nc1cc3c(cc1CCC)OCO3)OCO2	0	0
CC(C)NC(=O)c1ccc2c(=O)[nH]c3c(C(=O)NC(C)C)sc(=S)n3c2c1	5	1
COC(=O)Cn1c(=O)c2c(nc3n2CCN3c2ccccc2)n(C)c1=O	-3	37*
O=C(Cn1c(=O)c(C(F)(F)F)nc2ccccc21)N1CCc2ccccc2C1	-3	/
C=C(C)C(=O)O[C@H]1[C@H]2C(=C)C(=O)O[C@@H]2C[C@@H](C)[C@@H]2O[C@@H]2C(=O)[C@](C)(O)[C@@H]1OC(=O)C(=C)C	80*	0
CCOC(=O)C1CCCN(C(=O)c2ccc3c(c2)NC(=O)c2ccccc2S3)C1 (centres undefined)	5	1
C[C@@H]1C[C@H]2OCC3=CCC[C@H]([C@]1(CC(O)c1ccoc1)C(=O)O)[C@]32CO (some centres undefined)	92*	0
SMILES	BJeLR viability	A1 inhib
CNC(=O)Cn1cc2c(n1)-c1c(oc(C(=O)N3CCCC3)c1C)CC2	-2	0
Cc1ccc2nc(-c3ccccc3)cn2c1	78*	-7
Cc1ccc(C(=O)C2C(=O)C(=O)N(CCCN3CCOCC3)C23C(=O)N(C)c2ccccc23)cc1F (centres undefined)	5	0
C=CCOc1ccccc1OCC(O)CNC(C)C (centres undefined)	56*	-1
CCCN1C/C(=C/c2ccc(OC)cc2)C(=O)/C(=C/c2ccc(OC)cc2)C1	70*	/
O=C(Nc1ccc(-c2nc3ccccc3[nH]2)cc1)c1ccc(-c2ccccc2)cc1	2	-1
CCCCc1c(C)c(C#N)c2[nH]c3ccccc3n2c1=O	12	-1
N#Cc1c(N)nc(Sc2ccc(Cl)cc2)c(C#N)c1-c1ccccc1	6	42*
CC1CCN(C(=O)CSc2c3c(nc4ccccc24)CCCC3)CC1	0	/
O=C(NCCN1CCc2ccccc2C1)c1cc(-c2ccc(Br)s2)nc2ccccc12	4	/
FC(F)(F)c1cccc(/C=N/n2cnnc2SCc2ccccc2)c1	1	0
CCCCCC(=O)Cc1cc(O)c(O)c2c1C(=O)Oc1cc(O)c(C(=O)O)c(CCCCC)c1O2	99*	1
